In PubChem BioAssay (NCI):
About 83,000 compounds went through this panel and 20% of them were active in at least one assay; those are over-represented in the sample as a whole.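 Testing used 96-well plates and a 48-hour single-concentration exposure. Example: -40 means 40% of the starting cells died.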 Active and inactive are the calls of the source. How the source made its calls: active means growth percent below 10; inactive means the rest.

Key:
Assay in all cases: NCI-60 one-dose screen, 48 h (100 = growth as untreated, 0 = no growth, -100 = all killed)
Details in all cases: 10 µM unless noted
EKVX NSCLC = system: EKVX NSCLC
SN12C renal = system: SN12C renal
UO-31 renal = system: UO-31 renal
ACHN renal = system: ACHN renal
CAKI-1 renal = system: CAKI-1 renal
A498 renal = system: A498 renal
CCRF-CEM leukemia = system: CCRF-CEM leukemia
MOLT-4 leukemia = system: MOLT-4 leukemia
SR leukemia = system: SR leukemia
RPMI-8226 leukemia = system: RPMI-8226 leukemia
OVCAR-8 ovarian = system: OVCAR-8 ovarian
OVCAR-5 ovarian = system: OVCAR-5 ovarian
OVCAR-4 ovarian = system: OVCAR-4 ovarian
IGROV1 ovarian = system: IGROV1 ovarian
HS 578T breast = system: HS 578T breast
T-47D breast = system: T-47D breast
SK-OV-3 ovarian = system: SK-OV-3 ovarian
OVCAR-3 ovarian = system: OVCAR-3 ovarian
NCI/ADR-RES ovarian = system: NCI/ADR-RES ovarian

Measured: growth

O=C(CN1CCOCC1)NNc1ncnc2ccccc12
inactive: EKVX NSCLC 85.7% | SN12C renal 89.4% | UO-31 renal 71.5% | CAKI-1 renal 93.9% | A498 renal 111% | CCRF-CEM leukemia 13.8% | MOLT-4 leukemia 74.6% | SR leukemia 68.3% | RPMI-8226 leukemia 90.9% | OVCAR-8 ovarian 102% | OVCAR-5 ovarian 69.3% | OVCAR-4 ovarian 96.1% | IGROV1 ovarian 79.3% | HS 578T breast 89.5% | T-47D breast 41.6%
active: ACHN renal -91%

N/C(=N\c1nc2c(Cl)cc(Cl)cc2s1)C(Cl)(Cl)Cl
inactive: EKVX NSCLC 13.4% | SN12C renal 77.9% | UO-31 renal 45.8% | CCRF-CEM leukemia 83.7% | MOLT-4 leukemia 82.8% | SR leukemia 85.1% | RPMI-8226 leukemia 15.4% | OVCAR-8 ovarian 68.3% | OVCAR-5 ovarian 69.5% | OVCAR-4 ovarian 67.9% | SK-OV-3 ovarian 83.8% | IGROV1 ovarian 57.8% | HS 578T breast 22.1% | T-47D breast 32.3%
active: ACHN renal -32% | CAKI-1 renal 5.87% | A498 renal -44.4% | OVCAR-3 ovarian -9.72%

Fc1ccc(-c2nc(C(Cl)Cl)nc3cc(-c4ccccc4)nn23)cc1
inactive: SN12C renal 42.5% | UO-31 renal 40.9% | CCRF-CEM leukemia 29.9% | IGROV1 ovarian 20.4% | NCI/ADR-RES ovarian 17.8% | T-47D breast 44.3%
active: EKVX NSCLC 0.294% | ACHN renal -52.3% | CAKI-1 renal -21.4% | A498 renal -42.7% | MOLT-4 leukemia 6.63% | SR leukemia 0.553% | RPMI-8226 leukemia 8.68% | OVCAR-8 ovarian -0.748% | OVCAR-5 ovarian -12.3% | OVCAR-4 ovarian -18.6% | OVCAR-3 ovarian -28.1% | HS 578T breast -7.41%

Cc1sc2c(c1C)c(=O)nc1c(-c3nc(-c4ccc(F)cc4)no3)n[nH]n12
inactive: EKVX NSCLC 95.2% | SN12C renal 98.2% | UO-31 renal 88.1% | ACHN renal 96.5% | CAKI-1 renal 92.8% | A498 renal 98.6% | CCRF-CEM leukemia 104% | MOLT-4 leukemia 104% | SR leukemia 97.6% | RPMI-8226 leukemia 108% | OVCAR-8 ovarian 104% | OVCAR-5 ovarian 103% | OVCAR-4 ovarian 112% | SK-OV-3 ovarian 101% | OVCAR-3 ovarian 121% | HS 578T breast 105% | NCI/ADR-RES ovarian 109% | T-47D breast 95.5%

Clc1ccc2c(NCCCn3ccnc3)c3oc4ccc(Cl)cc4c3nc2c1
inactive: EKVX NSCLC 46.7% | SN12C renal 79.3% | UO-31 renal 44% | ACHN renal 44.4% | CAKI-1 renal 60.5% | A498 renal 45.9% | CCRF-CEM leukemia 57.2% | MOLT-4 leukemia 77% | RPMI-8226 leukemia 82.8% | OVCAR-8 ovarian 71.9% | OVCAR-5 ovarian 86.7% | OVCAR-4 ovarian 95.7% | SK-OV-3 ovarian 83.4% | IGROV1 ovarian 58.9% | OVCAR-3 ovarian 98.8% | HS 578T breast 91.1% | NCI/ADR-RES ovarian 74.1% | T-47D breast 78.2%
active: SR leukemia -11.2%

CSCCC(C(=O)O)N1C(=O)/C(=C/c2ccc(O)c(O)c2)SC1=S (stereo not given)
inactive: EKVX NSCLC 96.2% | SN12C renal 99.2% | UO-31 renal 89.3% | ACHN renal 99.9% | CAKI-1 renal 95.6% | A498 renal 85.3% | CCRF-CEM leukemia 105% | MOLT-4 leukemia 108% | SR leukemia 103% | RPMI-8226 leukemia 110% | OVCAR-8 ovarian 108% | OVCAR-5 ovarian 94.6% | OVCAR-4 ovarian 101% | SK-OV-3 ovarian 110% | OVCAR-3 ovarian 111% | HS 578T breast 104% | T-47D breast 95.1%

[Cl][Ru].c1ccc(-c2cccc(-c3ccccn3)n2)nc1.c1ccc(-c2ccnc3c2ccc2c(-c4ccccc4)ccnc23)cc1
active: RPMI-8226 leukemia -10.5%
inactive: EKVX NSCLC 62.7% | SN12C renal 20.1% | UO-31 renal 79.6% | ACHN renal 96.7% | CAKI-1 renal 80.3% | A498 renal 54.9% | CCRF-CEM leukemia 38% | MOLT-4 leukemia 41.4% | SR leukemia 11% | OVCAR-8 ovarian 68.2% | OVCAR-5 ovarian 68.1% | OVCAR-4 ovarian 47.3% | SK-OV-3 ovarian 46.8% | IGROV1 ovarian 21.4% | OVCAR-3 ovarian 13.8% | HS 578T breast 13.4% | NCI/ADR-RES ovarian 71.5% | T-47D breast 14.2%

O=c1[nH]c2ccc(Cl)cc2cc1CSc1ccccc1Nc1nccc(-c2ccc(Cl)cc2)n1
inactive: EKVX NSCLC 80.5% | SN12C renal 87.1% | UO-31 renal 81.2% | ACHN renal 95.7% | CAKI-1 renal 82.5% | A498 renal 88.1% | CCRF-CEM leukemia 90.6% | MOLT-4 leukemia 60.9% | SR leukemia 77.2% | RPMI-8226 leukemia 84% | OVCAR-8 ovarian 96.5% | OVCAR-4 ovarian 89% | SK-OV-3 ovarian 122% | IGROV1 ovarian 82.7% | OVCAR-3 ovarian 89.3% | HS 578T breast 91.2% | T-47D breast 84.8%

Cc1nc2cnc(N)c(C#Cc3cncc(C(=O)Nc4ccc(Cl)c(C(F)(F)F)c4)c3)c2nc1C
inactive: EKVX NSCLC 82.4% | SN12C renal 36.3% | UO-31 renal 19.9% | ACHN renal 30.3% | CAKI-1 renal 18.8% | A498 renal 55.4% | CCRF-CEM leukemia 23.2% | MOLT-4 leukemia 35.6% | OVCAR-8 ovarian 69.7% | OVCAR-5 ovarian 54.5% | OVCAR-4 ovarian 65.2% | SK-OV-3 ovarian 120% | IGROV1 ovarian 16.9% | HS 578T breast 35.4% | NCI/ADR-RES ovarian 63.9% | T-47D breast 109%
active: SR leukemia -18.8% | RPMI-8226 leukemia -10.2%

C#C[C@]1(O)CC[C@H]2[C@@H]3CC=C4c5sc(Nc6ccc(Cl)cn6)nc5CC[C@]4(C)[C@H]3CC[C@@]21C
active: A498 renal -6.58% | MOLT-4 leukemia 2.85% | SR leukemia 7.04% | RPMI-8226 leukemia -21.2% | HS 578T breast -2.9%
inactive: EKVX NSCLC 42.3% | SN12C renal 79.5% | UO-31 renal 40% | ACHN renal 53.6% | CAKI-1 renal 29.1% | CCRF-CEM leukemia 15.1% | OVCAR-8 ovarian 49.6% | OVCAR-5 ovarian 75.8% | OVCAR-4 ovarian 65.3% | IGROV1 ovarian 71.5% | OVCAR-3 ovarian 74.3% | NCI/ADR-RES ovarian 54.1% | T-47D breast 68.8%

COc1cc(OC)c(C2C(Cl)C(=O)N2Nc2ncnc3ccccc23)cc1OC (stereo not given)
inactive: EKVX NSCLC 95.3% | SN12C renal 98.3% | UO-31 renal 78.8% | ACHN renal 90.5% | CAKI-1 renal 91.8% | A498 renal 97.2% | CCRF-CEM leukemia 102% | MOLT-4 leukemia 105% | SR leukemia 104% | RPMI-8226 leukemia 106% | OVCAR-8 ovarian 104% | OVCAR-5 ovarian 105% | OVCAR-4 ovarian 104% | IGROV1 ovarian 83.5% | OVCAR-3 ovarian 116% | HS 578T breast 107% | NCI/ADR-RES ovarian 105% | T-47D breast 96.1%

COc1ccc(-c2cc(C(=O)N=Nc3c(O)[nH]c4ccccc34)c3ccccc3n2)cc1OC
inactive: EKVX NSCLC 91.9% | SN12C renal 94.6% | UO-31 renal 85.2% | ACHN renal 102% | CAKI-1 renal 94.9% | A498 renal 82.1% | CCRF-CEM leukemia 100% | MOLT-4 leukemia 102% | SR leukemia 102% | RPMI-8226 leukemia 99.4% | OVCAR-8 ovarian 98% | OVCAR-4 ovarian 99.3% | SK-OV-3 ovarian 103% | IGROV1 ovarian 90.2% | OVCAR-3 ovarian 109% | HS 578T breast 97% | T-47D breast 87.3%

O=c1/c(=C\c2ccc(-c3ccccc3)o2)sc2nc(-c3ccccc3)nn12
inactive: EKVX NSCLC 99.9% | SN12C renal 97.3% | UO-31 renal 89% | ACHN renal 102% | CAKI-1 renal 96.4% | A498 renal 84.3% | CCRF-CEM leukemia 101% | MOLT-4 leukemia 108% | SR leukemia 102% | RPMI-8226 leukemia 102% | OVCAR-8 ovarian 105% | OVCAR-5 ovarian 104% | OVCAR-4 ovarian 107% | SK-OV-3 ovarian 105% | IGROV1 ovarian 103% | HS 578T breast 95.4% | NCI/ADR-RES ovarian 101% | T-47D breast 92.9%

O=C(CSc1nc2sc3c(c2c(=O)n1-c1ccc(Cl)cc1)CCCC3)NNC(=O)Nc1cccc(C(F)(F)F)c1
inactive: EKVX NSCLC 31.5% | SN12C renal 14.6% | UO-31 renal 13.2% | CAKI-1 renal 13.7% | CCRF-CEM leukemia 17.1% | OVCAR-8 ovarian 22.1% | OVCAR-5 ovarian 52.6% | OVCAR-4 ovarian 22.5% | SK-OV-3 ovarian 62.1% | IGROV1 ovarian 24.4% | HS 578T breast 56.9% | NCI/ADR-RES ovarian 32.2% | T-47D breast 13.2%
active: ACHN renal 6.86% | A498 renal -5.48% | MOLT-4 leukemia 8.64% | SR leukemia 5.49% | RPMI-8226 leukemia -7.39% | OVCAR-3 ovarian 5.17%

C[C@@H]1CN(c2ccc3ncc(C#Cc4cncc(C(=O)Nc5ccc(CN6CCN(C)CC6)c(C(F)(F)F)c5)c4)n3n2)C[C@H](C)O1
inactive: T-47D breast 15%
active: EKVX NSCLC -18.9% | SN12C renal -26.7% | UO-31 renal -87.9% | ACHN renal -94% | CAKI-1 renal -94.1% | A498 renal -90.4% | CCRF-CEM leukemia 3.83% | MOLT-4 leukemia 1.65% | SR leukemia -24.3% | RPMI-8226 leukemia -2.52% | OVCAR-8 ovarian 0.405% | OVCAR-5 ovarian -35.4% | OVCAR-4 ovarian -10.1% | HS 578T breast -37%

c1ccc2c(NCCCN3CCOCC3)c3oc4ccccc4c3nc2c1
inactive: CCRF-CEM leukemia 12% | T-47D breast 21.1%
active: EKVX NSCLC -19.6% | SN12C renal 3.3% | UO-31 renal -79.6% | ACHN renal -9% | CAKI-1 renal -27% | A498 renal -86.9% | MOLT-4 leukemia -4.43% | SR leukemia -12.1% | RPMI-8226 leukemia -14.4% | OVCAR-8 ovarian -71.7% | OVCAR-5 ovarian 1.26% | OVCAR-4 ovarian 7.86% | SK-OV-3 ovarian -9.67% | IGROV1 ovarian -16.7% | HS 578T breast 5.28% | NCI/ADR-RES ovarian 7.98%

Cc1c(Nc2nnc(SCC(=O)Nc3sc4c(c3C#N)CCCC4)s2)c(=O)n(-c2ccccc2)n1C
inactive: EKVX NSCLC 97.4% | SN12C renal 106% | UO-31 renal 97.3% | ACHN renal 100% | CAKI-1 renal 110% | A498 renal 109% | CCRF-CEM leukemia 99.4% | MOLT-4 leukemia 92.7% | SR leukemia 98.5% | RPMI-8226 leukemia 96.7% | OVCAR-8 ovarian 100% | OVCAR-4 ovarian 108% | SK-OV-3 ovarian 120% | IGROV1 ovarian 104% | OVCAR-3 ovarian 99.1% | HS 578T breast 109% | T-47D breast 97.3%
